Experimental findings from PubChem BioAssay (NCATS) are described below.

Test [1] has as its system MCC-13. The test can be described thus: qHTS assay to identify novel small-molecules to repurpose for Merkel cell carcinoma treatment (AID 1296009). Also: nearly all actives have a fitted effect of over 60% in size. Also: potency is read from the fitted curve at half-maximal effect. To be noted: MCC and control cell lines, CellTiter-Glo viability, 72 h; series mostly up to 46 µM. The procedure, abridged:
(§1)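 qHTS format: cells treated with library compounds in DMSO across 8 (NPC) or 11 (MIPE) concentrations. Readout after 72 hr at 37 degree celsius was CellTiter-Glo luminescence.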
(In general: In qHTS, concentration-response curves come from the screen itself.)

For test [2], the system named is MCC-26. The description is as above. The following applies: MCC and control cell lines, CellTiter-Glo viability, 72 h; series mostly up to 46 µM. The procedure, abridged: as §1
Background: In ATP-based viability assays light output follows the ATP content of the culture.

Test [3] has as its system MKL-1. The description is as above. To be noted: MCC and control cell lines, CellTiter-Glo viability, 72 h; series mostly up to 46 µM. The method, boiled down: as §1
Test [4] relates to MKL-2. The test is described as above. The following applies: MCC and control cell lines, CellTiter-Glo viability, 72 h; series mostly up to 46 µM. The method, boiled down:
as §1

Test [5] deals with UISO. The description is as above. To be noted: MCC and control cell lines, CellTiter-Glo viability, 72 h; series mostly up to 46 µM. The procedure, abridged:
as §1

The subject of test [6] is WaGa. Described as above. To be noted: MCC and control cell lines, CellTiter-Glo viability, 72 h; series mostly up to 46 µM. The procedure, abridged: as §1
Test [7] relates to C33A. Put plainly: Primary qHTS to identify gynecologic anti-cancer compounds using libraries of approved drugs and bioactive compounds (AID 1345084). Also: nearly all actives have a fitted effect of over 55% in size. Also: potency is read from the fitted curve at half-maximal effect. The following applies: Gynecologic cancer cell panel viability, ATPlite luminescence, 48 h; series mostly up to 57.5 µM. The procedure, abridged: (§2)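 Five-concentration response, 48 h; readout is ATP-driven luciferase luminescence.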

Test [8] deals with CAOV3. The test is described as above. To be noted: Gynecologic cancer cell panel viability, ATPlite luminescence, 48 h; series mostly up to 57.5 µM. The method, boiled down:
as §2

Test [9] relates to CASKI. The description is as above. The following applies: Gynecologic cancer cell panel viability, ATPlite luminescence, 48 h; series mostly up to 57.5 µM. The method, boiled down: as §2
In test [10] the test system is Es-2. The description is as above. The following applies: Gynecologic cancer cell panel viability, ATPlite luminescence, 48 h; series mostly up to 57.5 µM. The method, boiled down: as §2
Test [11] concerns HeLa. The test is described as above. To be noted: Gynecologic cancer cell panel viability, ATPlite luminescence, 48 h; series mostly up to 57.5 µM. The method, boiled down:
as §2

The test system of test [12] is Hek293T. The test is described as above. To be noted: Gynecologic cancer cell panel viability, ATPlite luminescence, 48 h, control line for the selectivity index; series mostly up to 57.5 µM. The procedure, abridged:
as §2

Test [13] has as its system JEG-3. The description is as above. To be noted: Gynecologic cancer cell panel viability, ATPlite luminescence, 48 h; series mostly up to 57.5 µM. The method, boiled down: as §2
In test [14] the test system is OV90. The description is as above. The following applies: Gynecologic cancer cell panel viability, ATPlite luminescence, 48 h; series mostly up to 57.5 µM. The procedure, abridged: as §2
The test system of test [15] is PA-1. The description is as above. To be noted: Gynecologic cancer cell panel viability, ATPlite luminescence, 48 h; series mostly up to 57.5 µM. The method, boiled down:
as §2

Test [16] relates to SKOV3. Described as above. The following applies: Gynecologic cancer cell panel viability, ATPlite luminescence, 48 h; series mostly up to 57.5 µM. The procedure, abridged:
as §2

Test [17] deals with Tov-21-G. Described as above. To be noted: Gynecologic cancer cell panel viability, ATPlite luminescence, 48 h; series mostly up to 57.5 µM. The procedure, abridged: as §2
Test [18] has as its system Tov112D. Described as above. To be noted: Gynecologic cancer cell panel viability, ATPlite luminescence, 48 h; series mostly up to 57.5 µM. The method, boiled down: as §2
A short description of test [19]: Drug repurposing screens with cells derived from glioblastoma tumor samples (AID 1345199). Also: nearly all actives have a fitted effect of over 40% in size. The following applies: GBM patient neurospheres viability, ATP luminescence, 48 h. The procedure, abridged:
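Four patient lines of CD133+ GBM neurospheres were screened at several concentrations; hits were retested in those lines plus three slower-growing GBM lines, using 48-hour treatment and ATP-based viability.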

Setting [20] is: at 20 µM (top of the series), tumour line C.
Where [21] appears, read: at 21.2 µM (top of the series), tumour line B.
[22] abbreviates: at 21.2 µM (top of the series), tumour line D.
Setting [23] is: at 21.3 µM (top of the series), tumour line A.
[24] abbreviates: at 45.9 µM (top of the series), tumour line B.
[25] abbreviates: at 45.9 µM (top of the series), tumour line D.
[26] abbreviates: at 46.1 µM (top of the series), tumour line C.
Where [27] appears, read: at 46 µM (top of the series), tumour line A.

Several values for one entry are separate records, joined by “and”; a condition that tells them apart may be missing. Equal values may be shown once. Inconclusive results are not listed. Some structures have more than one record in an assay (separate samples or runs), and their calls can disagree. Activity calls are given as the source filed them. Calls follow the shape of the dose curve; as a rule, active = well fitted curve in the direction sought with a large enough effect; inconclusive = small, poorly fitted or top-dose-only effect, or another doubt; inactive = no such curve, though single readings can be large; an effect the other way counts as inactive or inconclusive.
% is scaled to controls: 0 for no effect and ±100 for the full control effect.

In the case of `Nc1ccc(S(=O)(=O)Nc2ccc(Cl)nn2)cc1`, the Potency entry in test [1], in test [2], in [3], in test [4], in test [5] and in test [6] was “inactive” each time. In addition, the Potency result in [7], in [8], in [9], in test [10], in [11] and in [12] was “inactive” each time. The Potency entry in [13], in [14], in test [15], in [16], in test [17] and in test [18] was “inactive” each time. Further, the activity, negative = cell killing in test [19] (setting [20]) was -15.3% (inactive); in [19] (setting [21]), -15.4% (inactive); in test [19] (setting [22]) it was -6% (inactive); in test [19] (setting [23]), -27.3% (inactive); in test [19] (setting [24]), -5.57% (inactive); in test [19] (setting [25]), -3.89% (inactive). The activity, negative = cell killing in test [19] (setting [26]) is -7.4% (inactive).

For the compound `C=CCn1c(=O)n([C@@H]2O[C@H](CO)[C@@H](O)[C@H]2O)c2nc(N)[nH]c(=O)c21`, the Potency entry in [1], in test [2], in test [3], in [4], in test [5] and in test [6] was “inactive” in each case. The Potency result in test [7], in [8], in test [9], in test [10], in test [11] and in test [12] was “inactive” in each case. The Potency result in test [13], in [14], in test [15], in test [16], in test [17] and in test [18] was “inactive” each time. The activity, negative = cell killing in test [19] (setting [24]) is -4.36% (inactive); in [19] (setting [25]), 2.91% (inactive); in test [19] (setting [27]) it was -17.2% (inactive); in test [19] (setting [26]), -7.78% (inactive).

With `NC(=O)NC(=O)Cc1ccccc1`, the Potency result in test [1], in [2], in [3], in test [4], in test [5] and in test [6] was “inactive” throughout. Also, the Potency result in test [7], in [8], in [9], in test [10], in [11] and in [12] was “inactive” in each case. The Potency entry in test [13], in test [14], in test [15], in [16], in test [17] and in [18] was “inactive” in each case. For the same compound, the activity, negative = cell killing is 5.96% (inactive) in test [19] (setting [24]), 3.38% (inactive) in test [19] (setting [25]), -32.3% (inactive) in [19] (setting [27]) and -5.24% (inactive) in test [19] (setting [26]).

As to `NC(=O)N/N=C/c1ccc([N+](=O)[O-])o1`, the Potency result in [1], in [2], in test [5], in test [7], in [8] and in test [9] was “inactive” throughout. The Potency result in [12], in [14], in test [15] and in [18] was “inactive” each time. For the same compound, the Potency is 24.3 µM (active) in test [3]; 15.4 µM (active) in test [4]; 38.6 µM (active) in test [6]; 31.6 µM (active) and inactive in test [10]; 31.6 µM (active) in test [11]; 14.1 µM (active) and inactive in test [16]. Also, the Potency in test [17] is 39.8 µM (active) and inactive. Moreover, the activity, negative = cell killing in test [19] (setting [24]) was 2.52% (inactive); in test [19] (setting [25]), -11.8% (inactive); in test [19] (setting [27]), -13.9% (inactive); in test [19] (setting [26]) it was 14.2% (inactive).

As to `NC(=O)NNc1ccccc1`, the Potency result in test [1], in test [2], in test [3], in [4], in [5] and in test [6] was “inactive” in each case. The Potency result in [7], in test [9], in test [10], in test [11], in test [12] and in test [13] was “inactive” each time. The Potency entry in [14], in test [15], in [16], in [17] and in test [18] was “inactive” in each case. Besides, the activity, negative = cell killing in [19] (setting [24]) is -9.66% (inactive) and -3.84% (inactive); in [19] (setting [25]) it was -10.5% (inactive) and 5.37% (inactive); in test [19] (setting [27]), -34.9% (inactive); in test [19] (setting [26]), -25.2% (inactive) and -16.9% (inactive).

With `CN(C)CCCO[C@@H]1[C@H]2OC(C)(C)O[C@H]2O[C@@H]1C(O)CO` (some centres not stated), the Potency result in test [1], in test [2], in test [3], in test [4], in test [5] and in test [6] was “inactive” each time. Also, the Potency result in [7], in test [8], in test [9], in test [10], in test [11] and in test [13] was “inactive” each time. Also, the Potency entry in test [14], in test [15], in [16], in [17] and in [18] was “inactive” in each case. The activity, negative = cell killing is -1.76% (inactive) in [19] (setting [24]), -18.3% (inactive) in test [19] (setting [25]) and -10.9% (inactive) in [19] (setting [26]).

As to `C[C@@H](O)[C@H](N)C(=O)O`, the Potency entry in test [1], in test [2], in test [3], in test [4], in [5] and in test [6] was “inactive” each time. In addition, the Potency result in test [7], in test [8], in [9], in [10], in [11] and in test [12] was “inactive” each time. For the same compound, the Potency result in test [13], in test [14], in [15], in [16], in [17] and in test [18] was “inactive” throughout. For the same compound, the activity, negative = cell killing is -15.7% (inactive) in test [19] (setting [24]), -16.8% (inactive) in test [19] (setting [25]), -29.7% (inactive) in [19] (setting [27]) and 2.15% (inactive) in test [19] (setting [26]).

`CCCCN1CCCC[C@H]1C(=O)Nc1c(C)cccc1C`: the Potency entry in test [1], in test [2], in [3], in test [4], in test [5] and in test [6] was “inactive” in each case. Moreover, the Potency entry in test [7], in test [8], in [9], in [10], in test [11] and in test [12] was “inactive” in each case. In addition, the Potency result in [13], in test [14], in test [15], in [16], in test [17] and in test [18] was “inactive” throughout. Moreover, the activity, negative = cell killing in test [19] (setting [24]) is -6.49% (inactive); in test [19] (setting [25]), -12.7% (inactive); in test [19] (setting [27]), -27.7% (inactive); in test [19] (setting [26]) it was 5.13% (inactive).

For the compound `CCOc1ccc2ccccc2c1C(=O)N[C@@H]1C(=O)N2[C@@H]1SC(C)(C)[C@@H]2C(=O)O`, the Potency entry in [1], in test [2], in [3], in test [4], in [5] and in test [6] was “inactive” in each case. Besides, the Potency entry in test [7], in test [8], in test [9], in test [10], in test [11] and in test [12] was “inactive” throughout. The Potency entry in test [13], in test [14], in test [15], in test [16], in [17] and in [18] was “inactive” in each case. In addition, the activity, negative = cell killing in [19] (setting [20]) is 10.1% (inactive); in [19] (setting [21]), -3.6% (inactive); in test [19] (setting [22]), -26.3% (inactive); in test [19] (setting [23]), -12.7% (inactive).
